Laboratory results: PubChem BioAssay AID1159580 (chemical genetic matrix, 2015)
Several values for one entry are separate records, joined by “and”; a condition that tells them apart may be missing. Equal entries are not always repeated. Out of some 5,500 compounds screened, about 2,000 (36%) were called active. Roughly 18% stayed inconclusive and do not appear here. No stated cut-off is given here; in the data, active means normalized growth mostly below about 0.91 (no sharp cut-off); inconclusive means no clear call, values can overlap the other calls; inactive means mostly above about 0.92. The list shows a part of the results.

Experiment: chemical genetic growth profiling, strain panel (AID 1159580);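 further: tested at 20 µM; growth read once vehicle control cultures reached saturation at 30 °C; 1 = growth at the plate median or of vehicle wells; lower values mean less growth of the strain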
Conditions: growth OD

Measured: normalized growth

CN=C(NC#N)NCCSCc1nc[nH]c1C
inactive: S. cerevisiae deletion strains, locus YJR075W, strain HOC1, active compounds read low 1.01 | S. cerevisiae deletion strains, locus YKL009W, strain mrt4, active compounds read low 1.03 | S. cerevisiae deletion strains, locus YKL068W, active compounds read low 0.992 | S. cerevisiae deletion strains, locus YKL085W, strain MDH1 (second series), active compounds read low 0.992 | S. cerevisiae deletion strains, locus YKL085W, strain MDH1, active compounds read low 0.992 | S. cerevisiae deletion strains, locus YKL160W, strain elf1, active compounds read low 0.986 | S. cerevisiae deletion strains, locus YKL190W, strain CNB1, active compounds read low 1 | S. cerevisiae deletion strains, locus YKR001C, strain vps1, active compounds read low 0.998 | S. cerevisiae deletion strains, locus YKR026C, strain gcn3, active compounds read low 1 | S. cerevisiae deletion strains, locus YKR091W, strain srl3, active compounds read low 1 | S. cerevisiae deletion strains, locus YLL001W, strain dnm1, active compounds read low 1 | S. cerevisiae deletion strains, locus YLL026W, active compounds read low 0.997 | S. cerevisiae deletion strains, locus YLL041C, strain sdh2, active compounds read low 1 | S. cerevisiae deletion strains, locus YLR027C, strain aat2, active compounds read low 1.01 | S. cerevisiae deletion strains, locus YLR039C, strain RIC1, active compounds read low 1 | S. cerevisiae deletion strains, locus YLR058C, strain SHM2, active compounds read low 0.989 | S. cerevisiae deletion strains, locus YLR102C, strain apc9, active compounds read low 0.985 | S. cerevisiae deletion strains, locus YLR113W, strain HOG1, active compounds read low 1.03 | S. cerevisiae deletion strains, locus YLR221C, strain rsa3, active compounds read low 0.986 | S. cerevisiae deletion strains, locus YLR258W, strain gsy2, active compounds read low 1.02 | S. cerevisiae deletion strains, locus YLR262C, strain YPT6 (second series), active compounds read low 1.01 | S. cerevisiae deletion strains, locus YLR262C, strain YPT6, active compounds read low 1.01 | S. cerevisiae deletion strains, locus YLR268W, strain sec22, active compounds read low 0.955 | S. cerevisiae deletion strains, locus YLR320W, strain mms22, active compounds read low 0.982 | S. cerevisiae deletion strains, locus YLR330W, strain CHS5, active compounds read low 0.991 | S. cerevisiae deletion strains, locus YLR342W, strain FKS1 (second series), active compounds read low 1.01 | S. cerevisiae deletion strains, locus YLR342W, strain FKS1, active compounds read low 1 | S. cerevisiae deletion strains, locus YLR357W, strain rsc2, active compounds read low 0.979 | S. cerevisiae deletion strains, locus YLR370C, strain arc18, active compounds read low 1.01 | S. cerevisiae deletion strains, locus YLR371W, strain rom2, active compounds read low 0.993 | S. cerevisiae deletion strains, locus YLR384C, strain iki3, active compounds read low 0.998 | S. cerevisiae deletion strains, locus YLR418C, strain cdc73, active compounds read low 1.03 | S. cerevisiae deletion strains, locus YML016C, strain PPZ1, active compounds read low 0.997 | S. cerevisiae deletion strains, locus YML032C, strain rad52, active compounds read low 0.986 | S. cerevisiae deletion strains, locus YML120C, strain ndi1, active compounds read low 0.993 | S. cerevisiae deletion strains, locus YML124C, strain tub3, active compounds read low 0.98 | S. cerevisiae deletion strains, locus YMR058W, strain fet3, active compounds read low 1 | S. cerevisiae deletion strains, locus YMR078C, strain ctf18, active compounds read low 0.986 | S. cerevisiae deletion strains, locus YMR125W, strain sto1, active compounds read low 0.996 | S. cerevisiae deletion strains, locus YMR129W, active compounds read low 1 | S. cerevisiae deletion strains, locus YMR205C, strain PFK2, active compounds read low 0.994 | S. cerevisiae deletion strains, locus YMR223W, strain ubp8, active compounds read low 1.02 | S. cerevisiae deletion strains, locus YMR231W, strain pep5, active compounds read low 0.999 | S. cerevisiae deletion strains, locus YMR263W, strain SAP30, active compounds read low 0.998 | S. cerevisiae deletion strains, locus YMR307W, strain GAS1, active compounds read low 1 | S. cerevisiae deletion strains, locus YNL067W, strain RPL9B, active compounds read low 1 | S. cerevisiae deletion strains, locus YNL071W, strain lat1, active compounds read low 1.01 | S. cerevisiae deletion strains, locus YNL128W, strain TEP1, active compounds read low 0.991 | S. cerevisiae deletion strains, locus YNL153C, strain GIM3, active compounds read low 0.994 and 1.05 | S. cerevisiae deletion strains, locus YNL175C, strain NOP13, active compounds read low 1 | S. cerevisiae deletion strains, locus YNL183C, strain NPR1, active compounds read low 1 | S. cerevisiae deletion strains, locus YNL197C, strain WHI3, active compounds read low 1.02 | S. cerevisiae deletion strains, locus YNL209W, strain ssb2, active compounds read low 1 | S. cerevisiae deletion strains, locus YNL224C, strain SQS1, active compounds read low 0.993 | S. cerevisiae deletion strains, locus YNL233W, strain BNI4, active compounds read low 0.988 | S. cerevisiae deletion strains, locus YNL248C, strain rpa49, active compounds read low 0.996 | S. cerevisiae deletion strains, locus YNL250W, strain rad50, active compounds read low 0.953 | S. cerevisiae deletion strains, locus YNL271C, strain bni1, active compounds read low 0.965 | S. cerevisiae deletion strains, locus YNL298W, strain CLA4, active compounds read low 0.971 | S. cerevisiae deletion strains, locus YNL307C, strain MCK1, active compounds read low 0.996 | S. cerevisiae deletion strains, locus YNL322C, strain KRE1 (second series), active compounds read low 0.989 | S. cerevisiae deletion strains, locus YNL322C, strain KRE1, active compounds read low 1 | S. cerevisiae deletion strains, locus YNR049C, strain mso1, active compounds read low 1 | S. cerevisiae deletion strains, locus YNR052C, strain pop2, active compounds read low 1 | S. cerevisiae deletion strains, locus YOL006C, strain TOP1, active compounds read low 1.01 | S. cerevisiae deletion strains, locus YOL012C, strain htz1 0.875 | S. cerevisiae deletion strains, locus YOL147C, strain pex11, active compounds read low 0.973 | S. cerevisiae deletion strains, locus YOR001W, strain rrp6, active compounds read low 0.999 | S. cerevisiae deletion strains, locus YOR061W, strain CKA2, active compounds read low 0.99 | S. cerevisiae deletion strains, locus YOR069W, strain VPS5, active compounds read low 0.99 | S. cerevisiae deletion strains, locus YOR070C, strain gyp1, active compounds read low 0.996 | S. cerevisiae deletion strains, locus YOR080W, strain dia2, active compounds read low 1 | S. cerevisiae deletion strains, locus YOR083W, strain WHI5 (second series), active compounds read low 1.04 | S. cerevisiae deletion strains, locus YOR083W, strain WHI5, active compounds read low 0.981 | S. cerevisiae deletion strains, locus YOR106W, strain vam3, active compounds read low 0.979 | S. cerevisiae deletion strains, locus YOR136W, strain idh2, active compounds read low 0.994 | S. cerevisiae deletion strains, locus YOR144C, strain elg1, active compounds read low 0.983 | S. cerevisiae deletion strains, locus YOR184W, strain ser1, active compounds read low 0.993 | S. cerevisiae deletion strains, locus YOR231W, strain MKK1, active compounds read low 1.03 | S. cerevisiae deletion strains, locus YOR265W, strain rbl2, active compounds read low 0.999 | S. cerevisiae deletion strains, locus YOR270C, strain vph1, active compounds read low 1.02 | S. cerevisiae deletion strains, locus YOR290C, strain snf2, active compounds read low 0.972 | S. cerevisiae deletion strains, locus YOR316C, strain cot1, active compounds read low 0.991 | S. cerevisiae deletion strains, locus YPL051W, strain arl3, active compounds read low 0.991 | S. cerevisiae deletion strains, locus YPL055C, strain LGE1, active compounds read low 1.05 | S. cerevisiae deletion strains, locus YPL078C, strain atp4, active compounds read low 1.01 | S. cerevisiae deletion strains, locus YPL106C, strain sse1, active compounds read low 0.972 | S. cerevisiae deletion strains, locus YPL240C, strain hsp82, active compounds read low 1 | S. cerevisiae deletion strains, locus YPL241C, strain CIN2, active compounds read low 0.995 and 1.01 | S. cerevisiae deletion strains, locus YPL256C, strain CLN2, active compounds read low 1.06 | S. cerevisiae deletion strains, locus YPR119W, strain clb2, active compounds read low 0.978 | S. cerevisiae deletion strains, locus YPR141C, strain kar3, active compounds read low 0.97 | S. cerevisiae deletion strains, locus YPR163C, strain tif3, active compounds read low 0.984 | S. cerevisiae deletion strains, locus YPR167C, strain met16, active compounds read low 0.986 | S. cerevisiae deletion strains, strain wtn01, active compounds read low 1.01 | S. cerevisiae strains, strain wild type, active compounds read low 0.998
